Assay outcomes: PubChem BioAssay, National Center for Advancing Translational Sciences (NCATS)
Compounds with a hit are over-represented: about 7.9% of the library has one in this group of screens.
Lassa entry inh: qHTS for Inhibitors of binding or entry into cells for Lassa Virus. Lassa virus pseudotype entry inhibition, cell reporter. Potency, µM (doses to about 37.9 µM), most hits filed as inhibitors. actives 1.2% (n = 300,000); calls by dose curve; tested in HEK293 cells; also: nearly all actives have a fitted effect of over 50% in size
FMDV antiviral: High Throughput Screening for Foot and Mouth Disease Virus Antivirals | FMDV antiviral cell-based qHTS | Potency, µM (titrated, usually from 57.9 µM), usual class: inhibitors | actives 1.2% (n = 410,000) | AID 1159524, 2015; calls by dose curve; tested in HEK293T cells; also: read-out not given here; nearly all actives have a fitted effect of over 45% in size
HCMV antiviral: qHTS Assay for inhibitors of the human cytomegalovirus (HCMV). actives 4.5% (n = 410,000). HFF cells, HCMV-luciferase reporter, 72 h; stronger effect = lower value. activity change, negative = inhibition, % at 57.5 µM; in the data active = activity change below about -60%; inconclusive = no clear call, values can overlap the other calls; inactive = above about -39%
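Cell-based, HFFs, 1000 cells/well, 16 h 37C; cpds in DMSO + HCMV-luc, MOI 1 PFU/cell; 72 h 37C; OneGlo luminescence after 5 min RT; norm. to buffer vs Salinomycin 10uM.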
Marburg entry inh: qHTS for inhibitors of binding or entry into cells for Marburg Virus. Marburg virus pseudotyped entry inhibition, cell reporter. AID 540276, 2011. Potency, µM (doses to about 37.8 µM), most hits filed as inhibitors. actives 1.8% (n = 300,000); calls by dose curve; tested in HEK293 cells
HCV inh: qHTS Assay for Inhibitors of Hepatitis C Virus (HCV) | AID 651820, 2012 | Potency, µM (highest dose often 41.8 µM), most hits filed as inhibitors | actives 3.4% (n = 340,000) | Huh7.5.1 HCVcc-Cre infection, luciferase reporter, 44 h; active = well fitted inhibition curve with a large enough effect; inconclusive = small, poorly fitted or top-dose-only effect, or another doubt; inactive = no such curve, though single readings can be large or run the other way
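Whole-lifecycle infectious HCVcc-Cre system; cells 1,000/well, compound then virus (~0.5 moi) added 4 h after plating, 44 h culture. Luciferase read 15 sec following 15 min substrate incubation, room temp.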
Numbers stand for hits; n = inactive; u = inconclusive; x = no result given; [ ] = remark or other dose.

SMILES | Lassa entry inh | FMDV antiviral | HCMV antiviral | Marburg entry inh | HCV inh
COc1ccc(Cn2c(-c3ccc(C)cc3)c[n+]3ccccc23)cc1 | 6.31µM | u | -96.9 | u | u
CC(=O)c1ccc(N2Cc3ccccc3C2=NC(=O)c2cccs2)cc1 | 7.94µM | n | n | u | u
COc1ccc(/C=C2\SC(=O)N=C2N)cc1OC | n | n | n | n | n
Cc1ccc(CNC(=O)CCCn2c(=O)c3ccccc3n(CC(=O)C(C)(C)C)c2=O)cc1 | u | n | n | n | x
COc1ccc(CC(=O)Nc2ccc3c(c2)CCC3)cc1OC | 11µM | u | n | u | u
CCOc1ccc(/C=C/C(=O)Oc2ccccc2)cc1 | n | n | n | u | n
O=C(NCc1ccc(Cl)cc1)C1CCCN(c2nc3ccccc3n3cccc23)C1 (configuration not stated) | u | n | n | x | x
CN(C)c1ncc2nc(-c3ccccc3)c(=O)n(CCC#N)c2n1 | x | n | x | x | x
CCOC(=O)C1(Cc2ccc(Cl)cc2)CCN(Cc2ccon2)CC1 | x | n | -66 | x | n
COc1ccc(/C=C/C(=O)Nc2ccc(OC)nc2)cc1 | n | n | n | n | n
CCOc1ccc(N(CC(=O)NCC2CCCO2)C(=O)CCC(=O)Nc2nccs2)cc1 (configuration not stated) | u | n | n | n | 22.4µM
Cc1ccc(S(=O)(=O)NC2c3cccc4cccc(c34)C2Sc2n[nH]c(N)n2)cc1 (configuration not stated) | n | n | n | u | u
CC(CCc1ccccc1)NC(=O)COC(=O)c1ccc(NC(N)=O)cc1 (configuration not stated) | x | n | -71 | x | n
COc1ccc(NCc2nnc3n2CCCCC3)c(OC)c1 | n | n | n | x | x
CCCCN(CCCNC(=O)c1cc(Nc2cccc(SC)c2)nc2ccccc12)Cc1ccccc1 | u | n | -99.0 | n | x
COc1ccc(Cl)cc1NC(=O)CN1CCN(S(=O)(=O)c2ccc(F)cc2)CC1 | n | n | n | n | n
COc1cc(CN(C)Cc2cc(=O)oc3cc(C)c(Cl)cc23)ccc1OC(F)F | u | u | n | u | 10µM
O=C1C2=C(NC(=S)NC2c2ccc(Cl)cc2)NC(c2ccc(Cl)cc2)N1c1ccc(Cl)cc1 (configuration not stated) | n | u | n | 16µM | n
CC1=C(C(=O)OCC(C)C)C(c2ccsc2)C2=C(CCCC2=O)N1 (configuration not stated) | n | n | -78 | n | n
Cc1ccc2c(c1)c1c(c(=O)n(-c3ccccc3)c(=O)n1CC(=O)NCCC1=CCCCC1)n2C | n | n | n | x | x
Cc1cccc(C(=O)Nc2ccc3ccccc3c2)c1 | x | n | -101.7 | x | u
COc1ccc(S(=O)(=O)N2CCN(CC(=O)Nc3cc(Cl)ccc3Cl)CC2)cc1 | n | n | -71.5 | u | n
CCOC(=O)c1ccc(N2Cc3ccccc3C2=NC(=O)c2cccs2)cc1 | 10µM | n | n | u | n
CCOc1ccc(S(=O)(=O)N2CCCCC2)cc1NC(=O)CN1C(=O)NC(CC)(c2ccccc2)C1=O (configuration not stated) | u | n | n | u | u
O=C(Nc1ccc(S(=O)(=O)NC2=NCCCCC2)cc1)c1cccs1 | x | n | -102 | x | u
SMILES | Lassa entry inh | FMDV antiviral | HCMV antiviral | Marburg entry inh | HCV inh
C=CCNc1nnc(SCC(=O)N2CCC(C(N)=O)CC2)s1 | n | n | n | n | n
CCN(CC)CCCN(Cc1cc2cc3c(cc2[nH]c1=O)OCO3)C(=S)Nc1ccccc1OC | n | n | n | u | n
CC(C)Cn1cc(NC(=O)NCc2ccc(Cl)cc2)c2ccccc2c1=O | n | n | -105 | x | x
C[C@@H](C(=O)NCCc1ccccc1)N1C(=O)N2CCc3c([nH]c4ccccc34)[C@@]2(C)C1=O | x | n | n | x | 11µM
CCN1CCN(C(=O)c2ccc(-c3nc4ccccc4s3)s2)CC1 | x | n | n | x | u
COc1ccc(-c2cn3cccnc3n2)cc1NC(=O)c1ccc(Br)o1 | n | n | n | n | 11µM
Cc1cc(C)c(NC(=O)CN(C)CC(=O)Nc2cccc(S(=O)(=O)N(C)c3ccccc3)c2)c(C)c1 | x | u | u | x | 10µM
CCCCN(C(=O)Cc1ccc([N+](=O)[O-])cc1)C(C(=O)Nc1c(C)cccc1C)C(=O)c1ccc(OC)cc1 (configuration not stated) | x | x | n | x | x
CCOc1ccc(-n2c(-c3ccc(Br)cc3)c[n+]3c2CCCCC3)cc1 | u | u | -98.9 | u | n
O=C(Nc1ccc(S(=O)(=O)NC2=NCCCCC2)cc1)c1ccc(C(F)(F)F)cc1 | x | u | -67 | x | u
Nc1c(Cl)cc(-c2csc(N3CCCC3c3nc4cc(Cl)c(N5CCCCC5)cc4n3CCCO)n2)cc1Cl (configuration not stated) | x | n | n | x | n[8.37 µM]
O=C(c1ncn(Cc2ccccc2)c1C(=O)N1CCN(c2ccccc2)CC1)N1CCN(c2ccccc2)CC1 | x | n | n | x | n
Cc1cc2nc(-c3ccc(SCc4ccc(C#N)cc4)nc3)[nH]c2cc1C | u | u | u | n | 11.2µM
CC(=O)OCOC(=O)CN(CC(=O)OCOC(C)=O)c1ccccc1OCCOc1ccccc1N(CC(=O)OCOC(C)=O)CC(=O)OCOC(C)=O | x | n | x | x | x
COc1ccc(/C=C/C(=O)NC(C)CCc2ccccc2)cc1OC (configuration not stated) | n | n | n | n | u
CC(C)NC(=O)N1CCCN(c2nc3ccc(Cl)cc3s2)CC1 | n | n | u | n | 4µM
S=C(Nc1ccccc1)N1CCCCC1 | n | n | n | n | n
Cn1c(N2CCN(c3ccccn3)CC2)nc2c1c(=O)n(Cc1ccccc1Cl)c(=O)n2C | n | n | n | n | n
Cc1cc(C)nc(Sc2ccc([N+](=O)[O-])cc2[N+](=O)[O-])n1 | u | 7.1µM | u | u | n
Oc1ccc(-c2csc(-c3cccnc3)n2)cc1O | u | n | n | u | n
N=C1S/C(=C\c2ccc(-c3cccc(Cl)c3)o2)C(=O)N1c1nccs1 | u | n | -77.9 | 3.16µM | n
COc1cccc(NC(=O)CCN2CCN(CCO)CC2)c1 | n | n | n | x | x
COc1ccc(C(=O)Nc2ccc(OCC(=O)N3CCOCC3)cc2)c(OC)c1OC | u | n | n | n | n
CCOC(=O)[C@@H]1[C@H]2COc3ccccc3[C@H]2N2C(=O)N(c3cccc(F)c3)C(=O)[C@]12C | x | n | n | x | n
O=C(Nc1ccc2c(c1)CCC2)c1ccc(F)c(S(=O)(=O)N2CCOCC2)c1 | u | n | u | u | 16µM
CCOC(=O)C1(CCOC)CCN(Cc2ccncc2)CC1 | u | n | n | n | n
Cc1ccc(C)n1-c1nn(S(=O)(=O)c2cccc3cccnc23)c2cccc(F)c12 | n | n | n | u | n
FC(F)Sc1ccc(-n2cc(-c3ccccc3)[n+]3c2CCC3)cc1 | n | u | n | n | u
